HCMV inh – human cytomegalovirus inhibition; 410,000 tested, 4.5% active; activity change, negative = inhibition, % at 57.5 µM; HFF cells, HCMV-luciferase reporter, 72 h; active compounds read low; AID 1259415; in the data active = activity change below about -60%; inconclusive = no clear call, values can overlap the other calls; inactive = above about -39%; also: % is scaled to controls: 0 for no effect and ±100 for the full control effect
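Screen run at 2 compound doses on HFFs infected with reporter HCMV, MOI 1 PFU/cell. Luciferase activity from cell lysates at 72 h post infection gave inhibition relative to buffer-only and Salinomycin wells.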
Pf growth 48h – inhibits P. falciparum growth in the first generation, 48 h; P. falciparum luciferase growth in erythrocytes, 48 h; Potency, µM (series often up to 28.7 µM), inactives show at the highest dose activity change, negative = inhibition, usual class: inhibitors; 310,000 tested, 5.9% active; AID 504832; also: potency is read from the fitted curve at half-maximal effect; % is scaled to controls: 0 for no effect and ±100 for the full control effect
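Firefly luciferase activity from engineered P. falciparum reports growth; inhibitors lower the luminescent signal. Cultures contained 2% hematocrit erythrocytes at 0.1% final parasitemia.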
HCV inh – inhibitors of hepatitis C virus infection | Huh7.5.1 HCVcc-Cre infection, luciferase reporter, 44 h | Potency, µM (doses to about 41.8 µM), inactives show at the top dose activity change, negative = inhibition, hits mostly inhibitors | 340,000 tested, 3.4% active | AID 651820; also: potency is read from the fitted curve at half-maximal effect; % is scaled to controls: 0 for no effect and ±100 for the full control effect
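Seed cells (1,000/well) for 4 h; treat with compound and infect with HCVcc-Cre, moi about 0.5. Incubate 44 h, then detect luciferase activity.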
CHX counter – counter-screen hit for Shiga toxin inhibitors, cycloheximide. cell reporter, cycloheximide protein synthesis inhibition counterscreen. 300,000 tested, 12% active. AID 2314. max response, %; in the data active = max response mostly above about 13%, no sharp cut-off; inactive = mostly below about 14%; also: read at 38.3 µM for the half of the compounds with a filed dose; 0% is about no effect
Shiga toxin inh – blocks Shiga toxin action in Vero cells; 290,000 tested, 9.2% active; inhibition, % at 38.7 µM; Vero cells, Shiga toxin protein synthesis inhibition reporter; in the data active = inhibition mostly above about 28%, no sharp cut-off; inactive = mostly below about 43%; also: 0% is about no effect
Pf growth 96h – P. falciparum growth inhibition at 96 hour, primary screen for plastid delayed-death inhibitors | P. falciparum luciferase reporter growth, 96 h | Potency, µM (titrated, usually from 28.7 µM), for inactives: at the highest dose activity change, negative = inhibition, hits mostly inhibitors | 320,000 tested, 6.9% active; also: potency is read from the fitted curve at half-maximal effect; % is scaled to controls: 0 for no effect and ±100 for the full control effect
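Readout is luminescence from an integrated firefly luciferase in P. falciparum. Red cells, 2% hematocrit and 0.05% parasitemia final, were cultured with compound through two parasite generations (96 hours) at 37 C, 5% CO2.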
Numbers without * were called inactive; ? = inconclusive; · = no result shown; + = active, no number; [ ] = dose if it differs, or a comment. Sampled rows, rich in hits. Any-hit rate of the full collection: about 21%. Unless noted, calls follow the shape of the dose curve; as a rule, active = well fitted inhibition curve with a large enough effect; inconclusive = small, poorly fitted or top-dose-only effect, or another doubt; inactive = no such curve, though single readings can be large or run the other way.

SMILES | HCMV inh | Pf growth 48h | HCV inh | CHX counter | Shiga toxin inh | Pf growth 96h
Cc1cn2c(=O)c(S(=O)(=O)Nc3ccc(N4CCOCC4)cc3)c(C)nc2s1 | 37 | · | · | · | · | ·
CCOc1ccc(NC(=O)c2cccc(NC3=NC4CS(=O)(=O)CC4S3)c2)cc1 (configuration not stated) | 2 | 15% | 11% | -2 | 2 | 8.3µM*
COC(=O)C1=C(C)N(C)C(C)=C(C(=O)OC)C1c1ccc(Cl)cc1 | 57 | ? | -5% | -2 | -12 | 10µM*
Cc1ccc(NC(=O)N2CCCC2)cc1Cl | 46 | 60% | 1% | 38* | 84* | 0%
Cc1nn2c(=O)cc(COC(=O)c3ccccc3NC(=O)c3ccccc3C)nc2s1 | 214 | · | · | · | · | ·
Cc1ccc2cc(CCNC(=O)c3cc4ccccc4o3)c(=O)[nH]c2c1C | 19 | ? | -6% | -8 | -35 | ?
Cc1cc(N2CCN(c3ccccc3)CC2)n2nnnc2n1 | 53 | 8% | 25% | -5 | -7 | -5%
COc1ccc(C(=O)Nc2cc(OC)ccc2OC)cc1 | 15 | 67% | 11µM* | 15 | 24 | 6%
O=C(c1ccc(CS(=O)(=O)c2c(Cl)cccc2Cl)o1)N1CCN(c2ccccn2)CC1 | -66* | · | -13% | 6 | 36 | ?
O=C(c1cccs1)N1CCc2ccccc21 | 36 | 69% | ? | 54* | 70* | 102%
Cc1sc2nc(CN3CCOCC3)nc(NS(=O)(=O)c3ccccc3)c2c1C | -13 | 24% | 2% | -1 | 15 | ·
CSCCC(NC(=O)C1CCCCC1)C(=O)Nc1ccc(F)c(Cl)c1 (configuration not stated) | -2 | · | · | · | · | ·
CCOC(=O)N1CCN(C(=O)C2CC(c3cc(OC)ccc3OC)=NO2)CC1 (configuration not stated) | 7 | ? | -6% | -1 | -8 | ?
Cc1ccc(CNC(=O)COC(=O)Cc2ccc(-c3ccccc3)cc2)cc1 | -28 | -8% | -15% | -1 | 14 | -11%
c1ccc(CSc2ncnc3ccccc23)cc1 | -31 | 32%[5.75 µM] | ? | 7 | 18 | 82%[5.75 µM]
O=C(O)c1nn(CCOc2ccccc2F)c(=O)c2ccccc12 | -10 | 66% | -5% | 12* | 26 | 25%
CC(C)N(CCCNC(=O)C1CCN(C(=O)c2cc3sccc3n2C)CC1)Cc1ccccc1 | · | ? | ? | -6 | -5 | 12µM*
COc1ccc(S(=O)(=O)N2CCCCC2)cc1NC(=O)C1CC(=O)N(Cc2ccco2)C1 (configuration not stated) | -17 | · | -11% | · | · | ·
O=C(Nc1ccc(S(=O)(=O)Nc2ccccc2)cc1)C1CC1 | ? | 5% | ? | -3 | -1 | -1%
CCCC12CN3CC(C)(CN(C1)C3c1cn(CC)c3ccccc13)C2=O (configuration not stated) | 10 | · | · | · | · | ·
N#CC[n+]1cc(-c2ccc(Cl)cc2)n2c1CCC2 | 20 | ? | 6% | -3 | -10 | -8%
COc1ccc(CNC(=O)c2c(C)nc3ccccn23)cc1 | -39 | -11% | ? | 5 | 18 | ?
CCCCCCCCCCCC(CC1OC(=O)C1CCCCCC)OC(=O)C(CC(C)C)NC=O (configuration not stated) | · | 1.1µM* | · | · | · | 1.5µM*
O=c1c2ccccc2oc2ccc(-c3ccc4cc[nH]c4c3)cc12 | · | · | 16µM* | · | · | ·
COc1ccccc1NC(=O)c1ccc(CSc2ncccn2)cc1 | · | 9% | · | 14* | 55* | ?
SMILES | HCMV inh | Pf growth 48h | HCV inh | CHX counter | Shiga toxin inh | Pf growth 96h
Cc1ccccc1NNC(=O)C(=O)NNc1ccccc1C | 49 | 12% | -1% | 8 | 26 | -5%
COc1ccc(/C=C/c2nc(-c3ccccc3)cc(=O)[nH]2)cc1 | -7 | ? | -6% | 1 | -10 | 3%
O=C(NC1CC1)c1cccc(NC(=O)C2CC2)c1 | -81* | · | 5% | · | · | ·
CCc1ccccc1NC(=O)C1CCN(C(=O)c2ccc([N+](=O)[O-])cc2)CC1 | -13 | -8% | 14% | 1 | -8 | 61%
N/C(=N\OC(=O)c1cccnc1)c1ccccc1Cl | 15 | 74% | ? | 27* | 84* | -21%
CCOc1ncccc1C(=O)OCc1c(F)cccc1Cl | -1 | 26% | 13% | 4 | -8 | 9%
CCOc1ccc(S(=O)(=O)NCCC(=O)N(C)Cc2cccs2)cc1 | -18 | -18% | -9% | · | · | -17%
CCCCOCC1CN(Cc2ccccc2OC)S(=O)(=O)c2cc(Cl)ccc2O1 (configuration not stated) | -7 | · | · | · | · | ·
COc1ccc(Nc2nc(N)nc(CN(C)C3CCCCC3)n2)cc1 | 41 | ? | -8% | 9 | 15 | ?
CN(C)CCNC(=O)CC1(C)N=C(c2ccc(-c3ccccc3)cc2)N(C)O1 (configuration not stated) | -10 | · | · | · | · | ·
Cc1c(C(=O)C(=O)N2c3ccccc3CC2C)c2ccccc2n1C (configuration not stated) | -64* | ? | -29% | 7 | -6 | ?
CCC1(O)C(=O)OCc2c1cc1n(c2=O)Cc2cc3cc(O)ccc3nc2-1 (configuration not stated) | -107* | · | -15% | · | · | ·
CCCC(=O)Nc1ccc(N2CCCCC2)cc1 | 161 | 68% | 6% | 25* | 110* | ·
COC(=O)c1c(-c2ccccc2)csc1NC1=NS(=O)(=O)c2ccccc21 | 98 | -8% | 21% | 62* | + | 100%
CC(C)(C)c1ccc(Oc2ccc(NC(=O)c3cccs3)cn2)cc1 | ? | 2.6µM* | ? | 9 | 2 | 13µM*
Cc1ccc(S(=O)(=O)N2CCN(C(=O)COC(=O)c3cccc(Cl)c3)CC2)c(C)c1 | 5 | -24% | -8% | · | · | -30%
Cc1cc(C)c2c(CC(=O)Nc3c(C(=O)Nc4ccc(Cl)cc4)oc4ccccc34)coc2c1 | 25 | · | · | · | · | ·
COc1ccccc1CNC(=O)c1ccc(OC(F)F)c(OC)c1 | 27 | 15% | ? | -1 | -1 | 14%
CCc1ccc(OC(=O)/C=C/c2ccco2)cc1 | -3 | 1% | -7% | 33* | 30* | ?
Cc1cccc(NC(=O)CN2C(=O)C(c3ccccc3)=NC23CCC(C)CC3)c1 (configuration not stated) | -61* | · | · | · | · | ·
CC1=NN(C(N)=S)C(=O)C1N=Nc1cccc(Cl)c1 (configuration not stated) | 21 | · | 5% | 44* | 79* | 24%
CCC(C)(C)n1nnnc1C(c1ccc(OC)c(OC)c1)N1CCN(c2ccc(F)cc2)CC1 (configuration not stated) | -19 | 13µM* | -7% | -2 | -6 | ·
